Screening data deposited in PubChem by several laboratories.
Hits are enriched below; roughly 3.9% of the tested compounds scored in any of these assays.
3CLpro inhibitor = SARS-CoV 3CLpro protease inhibitors, primary screen, biochemical, quenched FRET; Replicase polyprotein 1ab (Severe acute respiratory syndrome coronavirus), P0C6X7; recombinant SARS-CoV 3CLpro, quenched FRET peptide cleavage; inhibition, % at 6 µM; hit rate 0.14% among 290,000; AID 1706, 2009; in the data active means inhibition above about 12%
BoNT-F LC inh = BoNT/F light chain protease inhibitors, primary screen, biochemical, flow cytometry, MLPCN library. Botulinum neurotoxin type F light chain protease (Clostridium botulinum). Multiplex microsphere protease cleavage assay. inhibition, % at 10 µM. hit rate 0.22% among 360,000. AID 588497, 2011; in the data active means inhibition above about 35%, passing the limit was not always enough; inconclusive means no clear call, values can overlap the other calls; further: plate controls were buffer without enzyme for full effect and enzyme alone for no effect
Anthrax LF inh2 = Bacillus anthracis LF protease inhibitors, primary screen, biochemical, multiplex microsphere, MLPCN library. inhibition, % at 10 µM. AID 588501, 2011. Lethal factor (Bacillus anthracis), P15917. hit rate 0.12% among 360,000. multiplex microsphere protease cleavage assay; further: plate controls were buffer without enzyme for full effect and enzyme alone for no effect
Autofluor counter = compound fluorescence in toxin protease inhibitor counterscreen. hit rate 3.1% among 360,000. compound autofluorescence counterscreen, microsphere flow cytometry; hits give high values. fluorescence intensity (concentration not given with the values). AID 624483; in the data active means fluorescence intensity above about 16000; inconclusive means no clear call, values can overlap the other calls
BoNT A protease = BoNT/A light chain protease inhibitors, primary screen, biochemical, flow cytometry, MLPCN library; Botulinum neurotoxin type A light chain protease (Clostridium botulinum A str. ATCC 3502); multiplex microsphere protease substrate cleavage; inhibition, % at 10 µM; hit rate 0.17% among 360,000; further: plate controls were buffer without enzyme for full effect and enzyme alone for no effect
DUSP3 inh = VHR1 phosphatase inhibitors, primary screen, biochemical, absorbance, uHTS; recombinant VHR phosphatase, pNPP absorbance; hit rate 0.52% among 290,000; inhibition, % at 13.3 µM; in the data active means inhibition above about 50%
Target sequence (P51452 whole entry, looked up): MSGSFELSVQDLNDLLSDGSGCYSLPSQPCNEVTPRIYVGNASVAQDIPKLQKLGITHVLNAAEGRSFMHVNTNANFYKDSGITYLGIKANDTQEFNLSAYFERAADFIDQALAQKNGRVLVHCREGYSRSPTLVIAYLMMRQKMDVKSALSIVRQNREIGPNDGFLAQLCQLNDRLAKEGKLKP
Numbers without * were called inactive; ? = inconclusive; · = not tested or not shown. Unless noted, no stated cut-off is given here; in the data, active means inhibition above about 30%; inconclusive means no clear call, values can overlap the other calls; inactive means below that.

SMILES	3CLpro inhibitor	BoNT-F LC inh	Anthrax LF inh2	Autofluor counter	BoNT A protease	DUSP3 inh
C/C(=C\c1ccccc1)CN1CCN(C)CC1	-4.1	2.8	-12.7	4300	-2.1	7.4
O=C(O)c1cn(-c2ccccc2)nc1-c1ccc(Cl)cc1	3.2	-8.6	-9.0	17250*	-6.0	·
COc1ccc(-c2cc(C#N)nc(N3CCN(c4ccccc4)CC3)n2)cc1	-1.7	-17.0	-1.1	4354	-1.0	53.4*
CCC(C(=O)OCC(=O)NCc1ccc2c(c1)OCO2)c1ccccc1 (stereo not given)	·	-2.9	-5.0	3406	-0.5	·
CC(C)CC1C(=O)N(Cc2cn(CCC3OCCO3)nn2)CCS(=O)(=O)N1Cc1ccc(-c2cccc(N(C)C)c2)cc1 (stereo not given)	·	-6.0	-3.0	2945	-0.5	·
Cc1cccc(OCC(=O)NCCNC(=O)c2cnccn2)c1	-2.2	1.6	-12.9	4294	-0.2	19.6
O=C(C[n+]1cn(C(F)F)c2ccccc21)c1ccc(Br)cc1	8.0	0.2	-6.5	4482	-1.3	17.5
CCN(C(=O)c1ccnc(C(C)(C)C)c1)c1ccccc1	6.1	6.0	-3.2	21211*	5.5	21.9
N#C/C(=C\c1cccnc1)C(=O)Nc1ccc(O)cc1F	5.2	21.9	19.4	3710	-2.9	19.7
COC(=O)C1=CN(C(C)C)C=C(C(=O)OC)C1c1cccc(OC)c1	0.4	3.0	-1.5	3262	-0.1	16.5
CC(C)C[C@H]1CN(CCCC[C@H]2CNC(=O)C(=O)N2CCc2ccccc2)C(=O)C(=O)N1Cc1ccccc1	·	-2.0	-8.4	5733	0.3	·
CC1CCN(CC(O)CN2c3ccccc3Sc3ccccc32)CC1 (stereo not given)	-2.9	7.0	-3.9	3739	6.0	58.2*
COc1ccc(NC(=O)C2CCN(S(=O)(=O)c3cccnc3)CC2)cc1Cl	-1.0	-5.9	-11.7	6034	-1.0	7.6
CC(C)CCNC(=O)C(c1ccco1)N(Cc1ccccc1)C(=O)c1snc(C(N)=O)c1N (stereo not given)	0.1	1.8	-3.0	22391*	2.2	33.4
Cc1nn(-c2cc(N3CCCCC3)ccc2[N+](=O)[O-])c(=O)c2ccccc12	0.4	0.2	2.5	21077*	?	-13.9
COc1cc2c(cc1OC)C(c1cccs1)CC(=O)N2 (stereo not given)	1.1	-2.6	-2.1	5372	0.0	3.6
CC1(c2cccc(Br)c2)NC(=O)N(CC(=O)N2CCc3ccccc32)C1=O (stereo not given)	·	-7.1	-4.3	2937	-1.4	·
Cc1cc(NCCCN2CCOCC2)n2ncc(-c3ccc(Cl)cc3)c2n1	-0.7	-4.1	-1.2	23672*	?	21.3
COc1ccc(NC(=O)[C@@H]2O[C@H](CO)[C@H](O)[C@H](O)[C@H]2O)cc1F	·	-1.2	1.0	3913	0.0	·
CC(=NC1CC1)C1=C(O)c2ccccc2C1=O	-3.7	0.2	-2.1	22929*	?	10.8
Cc1cccc2cc(C(c3nnnn3Cc3ccccc3)N3CCN(c4ccccc4)CC3)c(=O)[nH]c12 (stereo not given)	-2.8	-8.1	-3.4	18218*	-3.6	-7.9
O=S(=O)(NC1CCCC1)c1ccccc1Cl	2.1	2.6	-0.5	20825*	?	20.4
CC(OC(=O)CNC(=O)C12CC3CC(CC(C3)C1)C2)C(=O)Nc1ccc(S(N)(=O)=O)cc1 (stereo not given)	-0.4	-1.8	3.0	4411	0.3	17.6
O=C(O)CP(=O)(O)c1ccc(Cl)cc1	7.4	-7.7	-0.3	2789	0.1	50.8*
COc1ccc(S(=O)(=O)N2CCN(C/C=C/c3ccccc3)CC2)cc1F	3.9	4.4	-2.1	5566	1.1	29.8
SMILES	3CLpro inhibitor	BoNT-F LC inh	Anthrax LF inh2	Autofluor counter	BoNT A protease	DUSP3 inh
CC(NC(=O)c1ccc(Cl)s1)C1CCCO1 (stereo not given)	2.7	-4.4	0.9	24646*	-2.4	6.9
Cc1ccc(NC(=O)CN2C(=O)N/C(=C\c3ccco3)C2=O)cc1	·	7.1	-2.2	3841	0.1	·
CC(=O)NCCNC(=O)[C@H](Cc1ccccc1)NC(=O)c1cccs1	3.0	-0.8	-5.0	20647*	?	27.3
COc1ccc(CC(=O)c2c(O)cc(O)cc2O)cc1OC	-0.6	-17.2	-2.3	22635*	?	43.7
COC(=O)Nc1nc2ccccc2[nH]1	·	-10.6	3.0	3413	-0.1	·
COc1ccc(NC(=O)C23CC4CC(C2)CC(n2cnc(Br)n2)(C4)C3)cc1Cl	-0.4	-3.4	-0.8	16232*	-0.1	2.3
Cc1c(NC(=S)NC(=O)Cc2ccccc2)cccc1C(=O)O	3.2	-1.3	-2.7	21800*	?	17.7
CCC(=O)N1CCc2cc(S(=O)(=O)NC(C(=O)NC(C)c3ccccc3)C(C)C)ccc21 (stereo not given)	-3.0	-4.9	1.5	4260	-0.7	23.7
CCc1nnc(NC(=O)C2CCCN(c3nc(C)cc(C)n3)C2)s1 (stereo not given)	-0.3	-1.2	-1.0	18689*	2.1	20.0
N#CC(C#N)=C1C=C2C=C(N3CCOCC3)CCC2CC1 (stereo not given)	-10.3	12.5	-2.5	26074*	-10.8	21.7
Cn1c(-c2ccc3c(c2)OCO3)cnc1NC(=O)CCC(=O)NCCc1ccccc1	-6.0	0.1	-2.0	22472*	1.1	18.9
CCn1c(SCC(=O)N2CCCc3ccccc32)nc2c1c(=O)n(C)c(=O)n2C	-1.8	0.3	-0.3	22886*	?	39.4
COc1ccc(C(C(=O)NCCC(C)C)N(CCO)C(=O)c2snc(C(N)=O)c2N)cc1 (stereo not given)	-3.2	-8.2	14.2	4537	-0.6	53.3*
Cc1ccc(OCC(=O)NN=C2c3ccccc3-c3ccccc32)cc1	-3.5	-0.3	0.7	23454*	-1.0	28.2
O=C(CN1C(=O)/C(=C/c2ccccc2F)Sc2ccccc21)NCC1CCCO1 (stereo not given)	5.4	·	·	·	·	25.3
O=C(CN1CCN(S(=O)(=O)c2ccc(Br)cc2)CC1)N/N=C/c1ccccc1C(=O)O	-3.3	4.6	-1.1	5046	-0.4	-14.4
COc1ccc(-c2cn[nH]c2-c2ccc(O)cc2O)cc1	-0.8	1.9	-9.7	3989	-1.4	-24.8
CCOC(=O)c1cc(CC)sc1NC(=O)Cc1ccccc1	-3.1	-2.9	-4.4	20942*	?	0.0
O=C(Cn1ncc2c([nH]c3ccccc32)c1=O)Nc1cccnc1	0.4	-3.5	-2.1	5486	-0.3	-31.5
Cc1c(C(=O)N(Cc2ccc(N(C)C)cc2)C2CCS(=O)(=O)C2)oc2ccccc12 (stereo not given)	-0.8	-6.1	-7.8	4424	-0.6	11.6
COc1ccc(-n2c(O)c(C(C)=NCC3CCCO3)c(=O)[nH]c2=O)cc1 (stereo not given)	5.5	6.7	-8.6	4409	0.0	-13.4
Cc1cc(C)nc(SCC(=O)Nc2ncc3c(n2)CC(C)(C)CC3=O)n1	1.9	-2.9	0.0	20783*	-1.2	20.8
CCOC(=O)C(CCSC)NC(=O)CN (stereo not given)	1.5	-2.2	-1.0	22429*	0.2	31.9
